Out of some 5,500 compounds screened, about 2,000 (36%) were called active. Inconclusive results (about 18%) are left out. Cut-off read from the data, not from the text of the source: active = normalized growth mostly below about 0.91 (no sharp cut-off); inconclusive = no clear call, values can overlap the other calls; inactive = mostly above about 0.92. This is one part of the list.
Experiment: chemical genetic growth profiling, strain panel (AID 1159580);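 note: tested at 20 µM; growth read once vehicle control cultures reached saturation at 30 °C; 1 = growth at the plate median or of vehicle wells; lower values mean less growth of the strain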
Settings: S. cerevisiae deletion strains, growth OD
[1] = locus YAL040C, strain CLN3, hits give low values
[2] = locus YCL061C, strain MRC1 (second series), hits give low values
[3] = locus YDR363W, strain ESC2, hits give low values
[4] = locus YER002W, strain NOP16, hits give low values
[5] = locus YMR263W, strain SAP30, hits give low values
[6] = locus YNL175C, strain NOP13, hits give low values
[7] = locus YNL197C, strain WHI3, hits give low values
[8] = locus YNL224C, strain SQS1, hits give low values
[9] = locus YOR083W, strain WHI5 (second series), hits give low values
[10] = locus YPL055C, strain LGE1, hits give low values
[11] = locus YPL241C, strain CIN2, hits give low values

Measured: normalized growth

S=C=Nc1cccc(C2(N3CCCCC3)CCCCC2)c1
inactive: locus YAL013W, strain DEP1, hits give low values 0.993 | [1] 0.998 | [2] 0.998 | [3] 0.993 | [4] 1.01 | locus YJR075W, strain HOC1, hits give low values 0.984 | [5] 1 | locus YMR307W, strain GAS1, hits give low values 1 | locus YNL153C, strain GIM3, hits give low values 0.968 | [6] 0.994 | [7] 1.08 | [8] 1.04 | [9] 1 | [10] 0.939 | [11] 1

CC1(C)CCC(NC(=O)[C@@H](N)CCC(=O)O)CC1
inactive: [1] 1.02 | [2] 0.999 | [3] 1.02 | [4] 0.995 | locus YGR078C, strain PAC10, hits give low values 1.02 | [5] 0.999 | [6] 1.01 | [7] 0.998 | [8] 0.999 | locus YNL322C, strain KRE1, hits give low values 1.01 | [9] 1 | [10] 1.02 | [11] 0.996
